Screen size: about 39,000 compounds; about 1,500 (3.8%) were called active. This excerpt belongs to a sample that is enriched for actives.
Test system: HSkMC (human skeletal muscle cells)
Experiment: cytotoxicity call (relative viability < 0.9)
Conditions: 10 µM

Structure (SMILES)	cytotoxicity call
C[C@H](CO)N1C[C@H](C)[C@H](CN(C)C(=O)Nc2ccc(F)cc2)Oc2c(NC(=O)Nc3cccc4ccccc34)cccc2C1=O	inactive
CO[C@H]1CN(C)C(=O)c2cc(NC(=O)c3ccc(F)cc3)ccc2OC[C@@H](C)N(C(=O)CN(C)C)C[C@@H]1C	inactive
C[C@@H]1CCCCO[C@H](CN(C)Cc2ccc(C(F)(F)F)cc2)[C@@H](C)CN([C@@H](C)CO)C(=O)c2cc(NC(=O)Nc3ccccc3)ccc2O1	inactive
CC(C)(C)S(=O)N1Cc2cc(C(=O)N[C@@H]3CCN(Cc4ccccc4)C3)nc(-c3cccc(C#CCC4CCCC4)c3)c2[C@H]1CCO (stereo partly specified)	active
COCC#Cc1cnc2c(c1)C(=O)N([C@H](C)CO)C[C@@H](C)[C@@H](CN(C)C(=O)c1cnccn1)O2	inactive
CC(C)c1nc(/N=C/N(C)C)nc(=O)n1C	inactive
C[C@H](O)C#Cc1cnc2c(c1)C(=O)N([C@@H](C)CO)C[C@H](C)[C@H](CN(C)C(=O)CN1CCOCC1)O2	inactive
CN1CCN(C(=O)[C@H]2[C@H](CO)[C@H]3Cn4c(ccc(C5=CCCC5)c4=O)[C@@H]2N3S(C)(=O)=O)CC1	inactive
CN1C(=O)c2cc(NS(=O)(=O)c3ccc(F)cc3)ccc2OC[C@@H]2O[C@H](CC(=O)NCC(F)(F)F)CC[C@H]21	inactive
CCCCCCCCCCCCCCCC(=O)OC[C@H](NC(=O)C(Cl)Cl)[C@H](O)c1ccc([N+](=O)[O-])cc1	inactive
CCOC(=O)c1c(CN2CCN(Cc3ccccc3)CC2)n(-c2ccccc2)c2cc(Br)c(O)cc12	inactive
CCCCCCCC/C=C\CCCCCCCC(N)=O	inactive
C[C@H](CO)N1C[C@H](C)[C@@H](CN(C)S(=O)(=O)c2ccc(Oc3ccccc3)nc2)OCc2cn(nn2)CCCC1=O	inactive
C[C@@H]1CN([C@H](C)CO)C(=O)Cc2cc(NC(=O)C3CCCCC3)ccc2O[C@@H]1CN(C)Cc1ccc(Cl)c(Cl)c1	active
C[C@@H]1CN([C@H](C)CO)C(=O)Cc2cc(NC(=O)Nc3ccc(C(F)(F)F)cc3)ccc2O[C@@H]1CN(C)S(=O)(=O)c1ccc(Cl)cc1	active
C[C@H]1CN([C@@H](C)CO)C(=O)c2cccc(NC(=O)Nc3cccc4ccccc34)c2O[C@H]1CN(C)C(=O)Nc1cccc2ccccc12	inactive
COc1cccc(C(=O)Nc2ccc3c(c2)C(=O)N(C)[C@H]2CC[C@H](CC(=O)Nc4ccc5c(c4)CCCC5)O[C@@H]2CO3)c1	inactive
N=c1ccn2c(n1)O[C@H]1[C@H](O)[C@@H](CO)O[C@H]12	active
C[C@@H]1CN([C@@H](C)CO)S(=O)(=O)c2ccc(-c3cccnc3)cc2O[C@@H]1CN(C)C(=O)NC1CCCC1	inactive
O=C(C[C@@H]1C[C@@H]2c3cc(NC(=O)Nc4ccccc4F)ccc3O[C@@H]2[C@@H](CO)O1)NCc1ccc(Oc2ccccc2)cc1	inactive
CCCNc1nc(Nc2ccc(C#N)cc2)ncc1C#CCCCNC(=O)[C@H](C)N(C)C(=O)/C=C/CN(C)C	active

Structure (SMILES)	cytotoxicity call
COc1ccc(NC(=O)Nc2ccc3c(c2)C(=O)N([C@@H](C)CO)C[C@H](C)[C@H](CN(C)C(=O)Nc2cccc4ccccc24)O3)cc1	inactive
O=C(CCCCCCC(=O)Nc1ccc([C@H]2C[C@H](c3ccccc3)O[C@H](c3ccncc3)O2)cc1)NO	inactive
COc1ccc(CN(C)C[C@H]2OCCCC[C@@H](C)Oc3ccc(NS(=O)(=O)c4ccc(OC)cc4)cc3C(=O)N([C@H](C)CO)C[C@H]2C)cc1	inactive
C[C@H](CO)N1C[C@H](C)[C@H](CN(C)Cc2ccc(Cl)c(Cl)c2)OCCCC[C@H](C)Oc2ccc(NC(=O)c3ccccc3)cc2C1=O	inactive
C[C@H]1CN([C@@H](C)CO)C(=O)c2cc(NC(=O)Nc3cccc4ccccc34)ccc2O[C@H]1CN(C)Cc1ccc(C(F)(F)F)cc1	active
C[C@@H]1CN([C@@H](C)CO)C(=O)Cc2cc(NC(=O)CCC(F)(F)F)ccc2O[C@H]1CN(C)S(=O)(=O)c1ccccc1	inactive
COc1ccc(NC(=O)N(C)C[C@H]2OCCCC[C@@H](C)Oc3ccc(NC(=O)NC(C)C)cc3C(=O)N([C@H](C)CO)C[C@H]2C)cc1	inactive
COc1ccc(S(=O)(=O)N(C)C[C@@H]2Oc3ccc(NS(=O)(=O)c4cn(C)cn4)cc3C(=O)N([C@@H](C)CO)C[C@@H]2C)cc1	inactive
Cc1cc(-c2ccc(NN=C3C=Cc4c(S(=O)(=O)O)cc(S(=O)(=O)O)c(N)c4C3=O)c(C)c2)ccc1NN=C1C=Cc2c(S(=O)(=O)O)cc(S(=O)(=O)O)c(N)c2C1=O	inactive
C[C@@H]1CN([C@H](C)CO)C(=O)Cc2cc(NS(=O)(=O)c3ccccc3)ccc2O[C@@H]1CN(C)Cc1ccc(Oc2ccccc2)cc1	active
Cn1cnc(S(=O)(=O)N2C[C@H](O)COC[C@@H]3O[C@H](CC(=O)NCc4ccc(F)cc4)CC[C@H]32)c1	inactive
Cc1ccc(S(=O)(=O)N(C)C[C@@H]2Oc3c(NC(=O)c4cnccn4)cccc3C(=O)N([C@H](C)CO)C[C@@H]2C)cc1	inactive
C[C@@H]1CN([C@@H](C)CO)C(=O)c2cc(NS(=O)(=O)c3ccc(F)cc3)ccc2O[C@@H](C)CCCCO[C@@H]1CN(C)C(=O)Nc1cccc2ccccc12	inactive
C[C@@H]1CCCCO[C@@H](CN(C)S(=O)(=O)c2ccc(Cl)cc2)[C@H](C)CN([C@@H](C)CO)C(=O)c2cc(NS(=O)(=O)c3cccs3)ccc2O1	inactive
OC1(c2ccc(Cl)c(C(F)(F)F)c2)CCN(CCCC(c2ccc(F)cc2)c2ccc(F)cc2)CC1 [listing 2 of 2 here]	active
O=C(C[C@H]1C[C@H]2c3cc(NS(=O)(=O)c4ccc(F)cc4)ccc3O[C@H]2[C@H](CO)O1)NCc1ccc(Oc2ccccc2)cc1	inactive
C=CC(=O)N[C@H]1CCCN(CC)C1	inactive
OC1(c2ccc(Cl)c(C(F)(F)F)c2)CCN(CCCC(c2ccc(F)cc2)c2ccc(F)cc2)CC1 [listing 1 of 2 here]	active
Cc1ccc(S(=O)(=O)Nc2ccc3c(c2)C(=O)N([C@H](C)CO)C[C@H](C)[C@H](CN(C)Cc2ccc(C(F)(F)F)cc2)OCCCC[C@@H](C)O3)cc1	inactive
Cc1noc(C)c1NC(=O)Nc1cccc2c1O[C@@H](CN(C)C(=O)Nc1cccc3ccccc13)[C@@H](C)CN([C@@H](C)CO)C2=O	inactive
CC(C)NC(=O)Nc1ccc2c(c1)C(=O)N([C@@H](C)CO)C[C@@H](C)[C@@H](CN(C)S(=O)(=O)c1cccs1)O2	inactive

Structure (SMILES)	cytotoxicity call
C[C@@H]1CCCCO[C@@H](CN(C)Cc2ccc(C(F)(F)F)cc2)[C@@H](C)CN([C@@H](C)CO)C(=O)c2cc(NS(=O)(=O)c3ccccc3)ccc2O1	inactive
CO[C@@H](CN(C)S(=O)(=O)c1ccc(C)cc1)[C@@H](C)CN([C@@H](C)CO)S(=O)(=O)c1cccc(Cl)c1	inactive
COC(=O)C(Cc1ccccc1)NC(=O)C(N)CC(=O)O (stereo unspecified)	inactive
C[C@@H]1CN([C@H](C)CO)C(=O)c2cc(NC(=O)Cc3cn(C)c4ccccc34)ccc2O[C@@H]1CN(C)Cc1ccc(C(F)(F)F)cc1	active
C[C@@H]1CCCCO[C@H](CN(C)Cc2ccncc2)[C@@H](C)CN([C@@H](C)CO)C(=O)c2cc(NC(=O)Nc3ccccc3)ccc2O1	inactive
C[C@@H]1CN([C@H](C)CO)C(=O)c2cc(NC(=O)Nc3ccc4c(c3)OCO4)ccc2O[C@@H]1CN(C)Cc1ccc(C(F)(F)F)cc1	active
CC(C)c1cc(C(C)C)c(CC(=O)NS(=O)(=O)Oc2c(C(C)C)cccc2C(C)C)c(C(C)C)c1	active
Cc1ccc(S(=O)(=O)Nc2ccc3c(c2)C(=O)N([C@H](C)CO)C[C@H](C)[C@H](CN(C)Cc2ccc(Cl)c(Cl)c2)O3)cc1	active
C[C@H](CO)N1C[C@H](C)[C@@H](CN(C)Cc2ccc(C(F)(F)F)cc2)Oc2ccc(NC(=O)Nc3ccccc3)cc2CC1=O	inactive
C[C@H]1CN([C@@H](C)CO)C(=O)c2cc(NS(=O)(=O)c3ccc(Cl)cc3)ccc2O[C@H]1CN(C)Cc1ccc(-c2ccccc2)cc1	inactive
C[C@H](CO)N1C[C@H](C)[C@H](CN(C)CC2CC2)OCCCC[C@H](C)Oc2ccc(NC(=O)Nc3ccc(C(F)(F)F)cc3)cc2C1=O	inactive
O=C(O[C@@H]1O[C@H]2COC(=O)c3cc(O)c(O)c(O)c3-c3c(cc(O)c(O)c3O)C(=O)O[C@@H]([C@H]1O)[C@@H]2O)c1cc(O)c(O)c(O)c1	inactive
C=CCN1C(=O)[C@]2(O[C@H](CCO)[C@@H]([Si](C)(C)c3ccc(OC)cc3)[C@@H]2C)c2cc(N3C(=O)c4cccc5cccc3c45)ccc21	active
C[C@@H]1CCCCO[C@@H](CN(C)C(=O)NC2CCCCC2)[C@H](C)CN([C@@H](C)CO)C(=O)c2cc(NC(=O)CCC(F)(F)F)ccc2O1	inactive
C[C@@H]1CN([C@H](C)CO)C(=O)c2cc(NS(=O)(=O)c3ccccc3)ccc2O[C@H]1CN(C)S(C)(=O)=O	inactive
C[C@@H]1CN([C@H](C)CO)C(=O)c2cc(NC(=O)Cc3ccccc3)ccc2O[C@H]1CN(C)Cc1ccc(Oc2ccccc2)cc1	inactive
COc1cccc2c1C(=O)c1c(O)c3c(c(O)c1C2=O)C[C@](O)(C(=O)CO)C[C@H]3O[C@H]1C[C@@H](N)[C@@H](O)[C@@H](C)O1	active
Cc1noc(C)c1NC(=O)N(C)C[C@@H]1OCCCC[C@@H](C)Oc2ccc(NS(=O)(=O)c3ccc(Cl)cc3)cc2C(=O)N([C@H](C)CO)C[C@@H]1C	inactive
COc1ccc(NC(=O)N(C)C[C@H]2Oc3ccc(NC(=O)Nc4cccc5ccccc45)cc3C(=O)N([C@@H](C)CO)C[C@H]2C)cc1	inactive

Source: the antibiotic and cytotoxicity screens of Wong et al. (2023)
